Activity calls are given as the source filed them. Unless noted, no rule for the calls is given here.
Tests used:
[1] = anti-His antibody binders, primary screen, artefact control for SMM control protein annotation, biochemical, small-molecule microarray, 635 nm fluorescence (AID 1128); details: anti-His Alexa647 antibody binding, higher = more signal;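 also: score merges feature fluorescence with signal-to-noise for each printed compound spot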
[2] = tested on: Human papillomavirus type 1a E7 protein (residues 1-88); experiment: HPV1a E7 small-molecule binders, primary screen, biochemical, small-molecule microarray, residues 1-88, 635 nm (AID 1129); details: small-molecule microarray binding, fluorescence 635 nm; higher = more signal
[3] = biological target: Focal adhesion kinase 1 (Homo sapiens) (UniProt Q05397); experiment: small-molecule microarray binders of FAK, primary screen, biochemical, 635/667 nm fluorescence, BSA, DTT (AID 1130); details: PTK2 binding, 635 nm fluorescence, higher = more signal;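 also: composite of spot emission at 667 nm and signal to noise over triplicate slides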
Chain of Focal adhesion kinase 1 (Homo sapiens) (Q05397 whole entry, looked up): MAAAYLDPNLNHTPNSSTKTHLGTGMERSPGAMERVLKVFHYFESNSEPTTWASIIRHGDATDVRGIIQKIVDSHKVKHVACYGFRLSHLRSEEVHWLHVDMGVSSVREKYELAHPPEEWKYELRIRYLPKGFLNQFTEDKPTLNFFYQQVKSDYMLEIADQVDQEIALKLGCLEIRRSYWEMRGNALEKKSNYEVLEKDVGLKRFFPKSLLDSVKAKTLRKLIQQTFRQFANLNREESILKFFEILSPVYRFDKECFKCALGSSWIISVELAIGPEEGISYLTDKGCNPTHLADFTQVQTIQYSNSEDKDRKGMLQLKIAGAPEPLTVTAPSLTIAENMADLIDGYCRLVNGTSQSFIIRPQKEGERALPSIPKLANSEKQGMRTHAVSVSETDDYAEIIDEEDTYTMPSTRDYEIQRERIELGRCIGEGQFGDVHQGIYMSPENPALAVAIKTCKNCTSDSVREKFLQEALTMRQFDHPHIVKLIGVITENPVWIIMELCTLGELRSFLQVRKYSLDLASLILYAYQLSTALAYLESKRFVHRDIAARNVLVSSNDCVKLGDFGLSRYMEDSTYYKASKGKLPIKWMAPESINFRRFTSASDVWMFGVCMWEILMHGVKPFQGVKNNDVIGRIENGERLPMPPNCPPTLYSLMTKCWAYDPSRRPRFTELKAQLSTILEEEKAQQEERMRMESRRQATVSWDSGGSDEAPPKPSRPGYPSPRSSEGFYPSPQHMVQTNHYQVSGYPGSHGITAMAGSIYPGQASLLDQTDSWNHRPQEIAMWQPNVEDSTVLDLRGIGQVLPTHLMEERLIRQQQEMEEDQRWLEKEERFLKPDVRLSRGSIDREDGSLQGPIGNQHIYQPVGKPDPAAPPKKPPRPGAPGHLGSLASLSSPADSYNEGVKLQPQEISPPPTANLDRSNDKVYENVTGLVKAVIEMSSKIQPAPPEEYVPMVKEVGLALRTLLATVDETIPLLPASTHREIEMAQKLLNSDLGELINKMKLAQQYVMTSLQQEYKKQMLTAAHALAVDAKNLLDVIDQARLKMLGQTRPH

[4] = tested on: Fibrinogen (Alexa647-labelled); experiment: fibrinogen binders on compound microarrays, profiling panel, artefact control for SMM control-protein annotation, biochemical, small-molecule microarray, 635/667 nm fluorescence (AID 1131); details: fibrinogen-A647 binding fluorescence, higher = more signal;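 also: z-score merges 667 nm fluorescence with per-spot signal-to-noise over triplicate slides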
[5] = biological target: Follistatin (Homo sapiens) (UniProt P19883); experiment: follistatin binders on small-molecule microarrays, primary screen, biochemical, small-molecule microarray, 635/667 nm fluorescence (AID 1132); details: FST binding, 635 nm fluorescence, higher = more signal
Chain of Follistatin (Homo sapiens) (P19883 whole entry, looked up): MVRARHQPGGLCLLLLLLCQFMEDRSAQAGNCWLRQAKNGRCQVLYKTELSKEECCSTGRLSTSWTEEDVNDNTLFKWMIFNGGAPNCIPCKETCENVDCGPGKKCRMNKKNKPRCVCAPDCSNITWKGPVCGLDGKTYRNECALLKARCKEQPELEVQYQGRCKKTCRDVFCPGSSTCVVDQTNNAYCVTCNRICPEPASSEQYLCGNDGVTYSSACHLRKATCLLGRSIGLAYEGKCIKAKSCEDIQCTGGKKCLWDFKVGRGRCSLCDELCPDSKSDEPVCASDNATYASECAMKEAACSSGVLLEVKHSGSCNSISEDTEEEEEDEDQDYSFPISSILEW

[6] = biological target: Fibroblast growth factor 2 (Homo sapiens) (UniProt P09038); experiment: FGF2 binders on small-molecule microarrays, primary screen, biochemical, small-molecule microarray, 635/667 nm fluorescence (AID 1133); details: small-molecule microarray binding, FGF2, fluorescence 635/667; higher = more signal
Chain of Fibroblast growth factor 2 (Homo sapiens) (P09038 whole entry, looked up): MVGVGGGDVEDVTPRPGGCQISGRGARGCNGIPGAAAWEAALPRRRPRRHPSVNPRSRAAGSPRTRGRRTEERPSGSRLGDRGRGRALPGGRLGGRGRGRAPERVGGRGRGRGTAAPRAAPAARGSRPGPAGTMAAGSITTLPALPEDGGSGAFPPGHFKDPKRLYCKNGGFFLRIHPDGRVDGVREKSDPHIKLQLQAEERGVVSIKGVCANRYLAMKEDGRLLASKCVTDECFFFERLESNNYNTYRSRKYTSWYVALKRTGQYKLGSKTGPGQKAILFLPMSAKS

[7] = mitochondrial membrane potential change in A549 cells, profiling panel, cell-based, JC-1 fluorescence, basal, 24 h, 100 nL (AID 1138); details: higher = more signal;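 also: A549 lung adenocarcinoma cells under basal conditions with no added stimulus; test concentration not given here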
Lefty1 = Lefty1 binders on small-molecule microarrays, primary screen, biochemical, small-molecule microarray, 635/667 nm fluorescence (AID 1139); details: small-molecule microarray binding, fluorescence 635/667; higher = more signal
[8] = tested on: wheat germ agglutinin (Triticum aestivum), Alexa647-labelled; experiment: wheat germ agglutinin binders on compound microarrays, profiling panel, artefact control for SMM control-protein annotation, biochemical, small-molecule microarray, 635/667 nm fluorescence (AID 1140); details: WGA-A647 binding, 635 nm fluorescence, higher = more signal;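 also: score merges 667 nm feature emission with signal to noise over triplicate slides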
[9] = biological target: Luciferin 4-monooxygenase (Photinus pyralis) (UniProt P08659); experiment: firefly luciferase enzyme inhibitors, primary screen, biochemical, luminescence, purified enzyme, 2006 set (AID 1141); details: SteadyGlo luminescence, 30 min, higher = more signal, called active from +8 up or from −8 down;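 also: cell-free assay with purified firefly luciferase at 100 ng per well in PBS; test concentration not given here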
Chain of Luciferin 4-monooxygenase (Photinus pyralis) (P08659 whole entry, looked up): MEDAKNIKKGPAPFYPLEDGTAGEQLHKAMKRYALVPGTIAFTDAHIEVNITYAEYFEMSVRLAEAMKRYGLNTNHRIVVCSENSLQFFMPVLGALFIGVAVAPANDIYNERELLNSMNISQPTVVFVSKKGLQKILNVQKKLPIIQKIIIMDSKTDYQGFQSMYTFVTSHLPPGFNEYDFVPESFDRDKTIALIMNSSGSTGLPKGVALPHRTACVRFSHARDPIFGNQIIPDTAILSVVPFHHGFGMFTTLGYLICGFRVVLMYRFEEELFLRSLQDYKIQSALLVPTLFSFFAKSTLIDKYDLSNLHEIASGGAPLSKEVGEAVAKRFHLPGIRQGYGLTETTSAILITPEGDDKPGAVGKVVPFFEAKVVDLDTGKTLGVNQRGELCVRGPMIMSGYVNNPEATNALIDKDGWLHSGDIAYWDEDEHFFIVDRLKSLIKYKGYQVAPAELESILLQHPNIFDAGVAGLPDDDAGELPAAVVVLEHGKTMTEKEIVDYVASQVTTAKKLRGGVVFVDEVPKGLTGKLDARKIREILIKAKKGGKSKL

[10] = tested on: Wnt5a (protein binding on small-molecule microarray); experiment: Wnt5a binders on small-molecule microarray, primary screen, biophysical, 635/667 nm fluorescence (AID 1142); details: 635 nm fluorescence, higher = more signal;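 also: fluorescence read at 667 nm with signal to noise per printed feature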
[11] = cell viability in Huh7 cells, primary screen, cytotoxicity control for HCV replication inhibitor project, CellTiter-Glo luminescence, basal, 48 h (AID 1143); details: Huh7 HCV replicon, higher = more signal, called active from +8 up or from −8 down;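 also: Huh7 hepatoma cells carrying a hepatitis C replication reporter with no stimulus; test concentration not given here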
[12] = P. aeruginosa biofilm formation inhibitors, primary screen, PAO1 strain, BacTiter-Glo luminescence, LB-PBS (AID 1144); details: 12 h, higher = more signal
[13] = CREB reporter modulators without forskolin, primary screen, cell-based, PC12, CRE-LacZ reporter, unstimulated (AID 1145); details: no forskolin, luminescence, 4.5 h, higher = more signal, called active from +8 up or from −8 down
[14] = CREB reporter modulators under forskolin, primary screen, cell-based, PC12, CRE-LacZ reporter, forskolin-stimulated (AID 1146); details: luminescence, 4.5 h, higher = more signal, called active from +8 up or from −8 down;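 also: PC12 cells with 6xCRE LacZ reporter stimulated by forskolin 10 µM; beta-galactosidase reporter signal reflecting CREB driven transcription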
[15] = biological target: Streptavidin (Streptomyces avidinii) (UniProt P22629); experiment: streptavidin binders on small-molecule microarray, primary screen, artefact control for SMM compound annotation, biophysical, 635/667 nm fluorescence (AID 1147); details: streptavidin binding, higher = more signal;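 also: signal reflects streptavidin binding to arrayed compounds as a control protein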
Chain of Streptavidin (Streptomyces avidinii) (P22629 whole entry, looked up): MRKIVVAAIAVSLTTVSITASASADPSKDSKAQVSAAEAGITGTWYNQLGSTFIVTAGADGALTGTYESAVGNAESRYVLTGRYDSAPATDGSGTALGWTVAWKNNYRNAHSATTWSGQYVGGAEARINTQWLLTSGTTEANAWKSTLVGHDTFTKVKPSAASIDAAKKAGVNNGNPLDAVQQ

[16] = small-molecule binders of probe aInhba, primary screen, biochemical, small-molecule microarray, 635/667 nm fluorescence (AID 1148); details: higher = more signal;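 also: score merges 667nm spot fluorescence with signal-to-noise for antibody binding to printed compounds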
Torsin-1A (Homo sapiens) [17] = biological target: Torsin-1A (Homo sapiens) (UniProt O14656); experiment: torsin A binders from cell lysate, primary screen, small-molecule microarray, wild-type, 635/667 nm (AID 1149); details: COS7 hTOR1A-WT lysate, 635 nm fluorescence, higher = more signal
Chain of Torsin-1A (Homo sapiens) (O14656 whole entry, looked up): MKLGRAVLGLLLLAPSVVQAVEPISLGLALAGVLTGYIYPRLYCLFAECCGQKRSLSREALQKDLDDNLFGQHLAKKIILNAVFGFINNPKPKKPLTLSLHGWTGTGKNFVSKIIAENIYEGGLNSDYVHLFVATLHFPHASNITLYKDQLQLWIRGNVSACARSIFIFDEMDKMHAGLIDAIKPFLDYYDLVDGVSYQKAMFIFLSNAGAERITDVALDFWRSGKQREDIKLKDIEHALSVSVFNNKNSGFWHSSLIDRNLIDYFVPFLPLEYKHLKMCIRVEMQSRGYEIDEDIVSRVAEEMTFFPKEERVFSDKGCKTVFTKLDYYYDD

Torsin-1A (Homo sapiens) [18] = biological target: Torsin-1A (Homo sapiens) (UniProt O14656); experiment: small-molecule binders of mutant TOR1A in lysate, primary screen, cell lysate, small-molecule microarray, COS7 lysate, 635/667 nm fluorescence (AID 1150); details: COS7 hTOR1A mutant lysate, 635 nm fluorescence, higher = more signal;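 also: score pools 667 nm emission and signal to noise measuring lysate protein binding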
[19] = tested on: Sonic hedgehog protein (Shh); experiment: small-molecule binders of Shh protein, primary screen, biochemical, small-molecule microarray, 635/667 nm fluorescence (AID 1151); details: small-molecule microarray binding, 635 nm fluorescence; higher = more signal;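 also: Shh protein binding to compounds spotted on small-molecule microarray slides; score combines spot fluorescence intensity with signal-to-noise across triplicate slides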

SMILES	composite z-score [1]	composite z-score [2]	composite z-score [3]	composite z-score [4]	composite z-score [5]	composite z-score [6]	z-score [7]	composite z-score (Lefty1)	composite z-score [8]	z-score [9]	composite z-score [10]	z-score [11]	z-score [12]	z-score [13]	z-score [14]	composite z-score [15]	composite z-score [16]	composite z-score (Torsin-1A (Homo sapiens) [17])	composite z-score (Torsin-1A (Homo sapiens) [18])	composite z-score [19]
COc1ccc(CCN2C(=O)[C@@]3(Cc4ccccc42)c2ccccc2C(=O)N(Cc2ccccc2OC)[C@H]3c2ccc(CO)cc2)cc1	-0.983	-1.04	-0.149	-1.45	-1.19	-0.832	0.132	-1.55	-0.176	-0.377 (inactive)	-0.166	-4.54 (inactive)	0.0431 (inactive)	0.649 (inactive)	-0.341 (inactive)	-0.491	-0.126	-0.194	-0.933	-0.384
COc1cccc(/C=C/C=O)c1	0.0592	0.203	-0.0159	-1.77	0.261	0.316	1.47	-0.0262	0.205	-1.36 (inactive)	0.279	-0.0204 (inactive)	-0.301 (inactive)	0.0026 (inactive)	0.599 (inactive)	-0.283	0.156	0.582	0.351	0.0757
O=C1NC(=O)C2C1C=CC(C(O)c1cccc3ccccc13)N2Nc1ccc(Cl)cc1Cl (stereo not given)	1.92	1.16	0.442	0.838	0.425	-0.517	-1.28	-0.734	0.758	0.0698 (inactive)	0.288	-1.96 (inactive)	-0.329 (inactive)	-0.14 (inactive)	-0.572 (inactive)	0.984	0.153	-0.616	1.01	-0.325
CCOC(=O)C[C@H]1[C@H](OC(=O)c2ccccc2-c2ccccc2)[C@@H](NC(=O)C2CCCCC2)c2cc(OCCCO)ccc2N1C(=O)Cc1ccc(OC)cc1	0.0271	-0.525	0.559	-0.873	-0.211	-0.377	1.58	0.442	0.752	0.0079 (inactive)	0.0136	-0.226 (inactive)	0.642 (inactive)	4.65 (inactive)	0.899 (inactive)	0.0611	-0.0736	-0.0183	0.307	-0.0275
C=CCC(OC(C)=O)[C@@H]1[C@@H](N(Cc2cccc3ccccc23)C(=O)Cc2ccc(OC)cc2)c2cc(OCCCO)ccc2N1C(=O)c1ccc2ccccc2n1 (stereo not given in full)	-0.115	-0.0569	0.833	0.733	0.822	0.0677	0.343	-0.0766	0.174	0.565 (inactive)	0.216	-2.08 (inactive)	-0.253 (inactive)	-0.374 (inactive)	1.3 (inactive)	1.05	0.0569	-0.512	0.0537	0.524
COc1ccc(C(O)C2C=CC3C(=O)N(c4ccccc4)C(=O)C3N2Nc2ccc([N+](=O)[O-])cc2)cc1 (stereo not given)	2.11	1.24	0.961	1.01	0.848	-0.246	0.103	-0.344	1.14	0.732 (inactive)	0.516	-0.474 (inactive)	0.403 (inactive)	0.182 (inactive)	-0.298 (inactive)	0.789	1.18	0.0294	0.874	-0.397
CN(C)C(=O)[C@@]1(Cc2ccccc2CN=[N+]=[N-])N=C(c2ccc(OCCCO)cc2)O[C@H]1c1ccccc1CN=[N+]=[N-]	2.33	1.21	0.419	0.856	0.652	-0.025	1.43	-0.483	1.12	0.184 (inactive)	0.507	-3.14 (inactive)	0.427 (inactive)	2.69 (inactive)	0.517 (inactive)	1.1	0.575	0.0276	0.767	-0.304
C=C(/C(=C/C[C@H](OC(C)=O)c1cccc(OCCO)c1)c1cnc2ccccc2c1)C(C)C	-0.373	0.68	0.151	-0.325	1.36	0.429	1.61	1.08	0.961	-1.19 (inactive)	0.217	-0.262 (inactive)	0.424 (inactive)	5.97 (inactive)	-0.323 (inactive)	0.653	0.124	0.04	0.491	2
COCCOC(=O)N1C(=O)[C@@]2(c3cc(C#CC4=CCCCC4)ccc31)[C@H](C(N)=O)[C@H]1C(=O)O[C@H](c3ccccc3)[C@H](c3ccccc3)N1[C@@H]2c1ccccc1OCCO	1.34	1.21	0.143	0.939	1.31	1.42	-1.89	0.943	1.05	-0.591 (inactive)	0.183	-6.52 (inactive)	-0.413 (inactive)	-0.333 (inactive)	-0.855 (inactive)	0.483	0.147	0.38	1.41	1.08
CC(=O)NCCCC[C@@H]1NC(=O)[C@H]2C[C@@H](C(=O)NCCCC[N+](C)(C)C)[C@@H](c3cccc(OCCO)c3)N2C1=O	1.57	-0.416	0.191	0.231	1.47	1.85	0.584	1.71	0.552	-1.42 (inactive)	0.975	-1.62 (inactive)	0.481 (inactive)	-0.667 (inactive)	0.451 (inactive)	-0.296	0.0031	1.07	2.34	2.18
